The text below walks through data of ChEMBL document CHEMBL1961873, “Compounds: GSK PKIS; Assays: Nanosyn kinase panel” (2012).

The inhibition is the relative decrease from the control value, in per cent.

SMILES strings stand for the structures.

Assay [1] deals with Sphingosine kinase 1 (Homo sapiens) (UniProt Q9NYA1). To be noted: at 1 µM.
In assay [2] the target is T1, Sphingosine kinase 2 (Homo sapiens) (UniProt Q9NRA0).
T1 sequence (whole entry): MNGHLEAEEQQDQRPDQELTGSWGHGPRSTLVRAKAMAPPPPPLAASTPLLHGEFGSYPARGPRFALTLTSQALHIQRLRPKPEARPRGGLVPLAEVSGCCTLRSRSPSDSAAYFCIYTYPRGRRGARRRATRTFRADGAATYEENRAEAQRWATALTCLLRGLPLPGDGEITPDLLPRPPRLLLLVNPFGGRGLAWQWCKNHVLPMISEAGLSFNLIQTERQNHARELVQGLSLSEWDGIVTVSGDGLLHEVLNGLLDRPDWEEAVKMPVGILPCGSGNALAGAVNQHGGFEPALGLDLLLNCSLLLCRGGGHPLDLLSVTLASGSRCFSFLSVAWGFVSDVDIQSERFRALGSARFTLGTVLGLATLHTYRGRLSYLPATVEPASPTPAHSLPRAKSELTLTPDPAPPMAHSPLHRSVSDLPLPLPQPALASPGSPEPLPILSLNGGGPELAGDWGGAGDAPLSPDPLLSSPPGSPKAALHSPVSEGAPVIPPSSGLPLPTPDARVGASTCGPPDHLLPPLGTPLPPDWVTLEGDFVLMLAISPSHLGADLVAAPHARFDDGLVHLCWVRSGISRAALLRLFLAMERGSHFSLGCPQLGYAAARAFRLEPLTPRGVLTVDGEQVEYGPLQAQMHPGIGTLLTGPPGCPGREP
To be noted: at 0.1 µM.

In assay [3] the target is T1, Sphingosine kinase 2 (Homo sapiens). To be noted: at 1 µM.
The target in assay [4] is Casein kinase II subunit alpha (Homo sapiens) (UniProt P68400). To be noted: at 0.1 µM.
Assay [5] shares this target. To be noted: at 1 µM.
In assay [6] the target is T2, Inhibitor of nuclear factor kappa-B kinase subunit alpha (Homo sapiens) (UniProt O15111).
T2 sequence (whole entry): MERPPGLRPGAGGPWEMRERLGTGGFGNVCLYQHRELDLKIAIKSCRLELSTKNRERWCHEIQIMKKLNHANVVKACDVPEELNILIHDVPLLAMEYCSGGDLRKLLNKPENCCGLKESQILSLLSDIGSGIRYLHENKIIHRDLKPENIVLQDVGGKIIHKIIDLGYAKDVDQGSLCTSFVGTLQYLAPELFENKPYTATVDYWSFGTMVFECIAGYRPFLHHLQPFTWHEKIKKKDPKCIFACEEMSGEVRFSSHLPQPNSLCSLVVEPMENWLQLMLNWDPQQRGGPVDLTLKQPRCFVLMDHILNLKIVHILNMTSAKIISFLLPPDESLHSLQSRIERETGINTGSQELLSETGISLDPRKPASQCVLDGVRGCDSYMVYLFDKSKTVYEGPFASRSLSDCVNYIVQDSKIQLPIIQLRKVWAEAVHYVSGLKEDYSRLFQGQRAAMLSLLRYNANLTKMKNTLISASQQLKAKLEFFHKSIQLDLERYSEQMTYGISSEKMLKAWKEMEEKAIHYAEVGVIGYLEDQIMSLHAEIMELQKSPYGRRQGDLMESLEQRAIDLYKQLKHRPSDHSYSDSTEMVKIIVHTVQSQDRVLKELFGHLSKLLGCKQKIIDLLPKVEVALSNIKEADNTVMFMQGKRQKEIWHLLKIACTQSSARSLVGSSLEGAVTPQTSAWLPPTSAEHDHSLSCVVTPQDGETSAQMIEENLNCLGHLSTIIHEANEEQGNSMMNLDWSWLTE
To be noted: at 0.1 µM.

In assay [7] the target is T2, Inhibitor of nuclear factor kappa-B kinase subunit alpha (Homo sapiens). To be noted: at 1 µM.
The target of assay [8] is T3, Inhibitor of nuclear factor kappa-B kinase subunit beta (Homo sapiens) (UniProt O14920).
T3 sequence (whole entry): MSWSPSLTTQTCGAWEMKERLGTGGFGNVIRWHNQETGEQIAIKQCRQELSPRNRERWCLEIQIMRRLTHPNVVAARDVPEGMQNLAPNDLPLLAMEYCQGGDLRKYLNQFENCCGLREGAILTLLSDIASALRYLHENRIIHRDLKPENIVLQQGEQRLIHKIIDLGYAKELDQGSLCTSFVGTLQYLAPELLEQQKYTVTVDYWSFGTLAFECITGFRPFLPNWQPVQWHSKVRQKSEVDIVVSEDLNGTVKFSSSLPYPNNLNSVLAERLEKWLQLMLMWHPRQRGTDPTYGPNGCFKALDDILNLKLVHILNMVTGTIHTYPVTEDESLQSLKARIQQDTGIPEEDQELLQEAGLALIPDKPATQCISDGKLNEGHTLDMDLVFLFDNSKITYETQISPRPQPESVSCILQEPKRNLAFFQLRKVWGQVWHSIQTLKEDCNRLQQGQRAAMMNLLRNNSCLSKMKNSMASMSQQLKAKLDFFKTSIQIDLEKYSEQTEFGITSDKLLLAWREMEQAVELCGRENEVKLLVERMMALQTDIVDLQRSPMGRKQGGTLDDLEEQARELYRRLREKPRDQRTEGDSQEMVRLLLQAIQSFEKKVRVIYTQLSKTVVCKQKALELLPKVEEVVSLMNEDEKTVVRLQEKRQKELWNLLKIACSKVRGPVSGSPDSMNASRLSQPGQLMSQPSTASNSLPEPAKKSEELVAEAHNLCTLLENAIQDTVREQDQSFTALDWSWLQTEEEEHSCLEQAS
To be noted: at 0.1 µM.

The target in assay [9] is T3, Inhibitor of nuclear factor kappa-B kinase subunit beta (Homo sapiens). To be noted: at 1 µM.
Assay [10] has as its target T4, Inhibitor of nuclear factor kappa-B kinase subunit epsilon (Homo sapiens) (UniProt Q14164).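 Also: mean inhibition of IKKε reported, from the GSK PKIS dataset.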
T4 sequence (whole entry): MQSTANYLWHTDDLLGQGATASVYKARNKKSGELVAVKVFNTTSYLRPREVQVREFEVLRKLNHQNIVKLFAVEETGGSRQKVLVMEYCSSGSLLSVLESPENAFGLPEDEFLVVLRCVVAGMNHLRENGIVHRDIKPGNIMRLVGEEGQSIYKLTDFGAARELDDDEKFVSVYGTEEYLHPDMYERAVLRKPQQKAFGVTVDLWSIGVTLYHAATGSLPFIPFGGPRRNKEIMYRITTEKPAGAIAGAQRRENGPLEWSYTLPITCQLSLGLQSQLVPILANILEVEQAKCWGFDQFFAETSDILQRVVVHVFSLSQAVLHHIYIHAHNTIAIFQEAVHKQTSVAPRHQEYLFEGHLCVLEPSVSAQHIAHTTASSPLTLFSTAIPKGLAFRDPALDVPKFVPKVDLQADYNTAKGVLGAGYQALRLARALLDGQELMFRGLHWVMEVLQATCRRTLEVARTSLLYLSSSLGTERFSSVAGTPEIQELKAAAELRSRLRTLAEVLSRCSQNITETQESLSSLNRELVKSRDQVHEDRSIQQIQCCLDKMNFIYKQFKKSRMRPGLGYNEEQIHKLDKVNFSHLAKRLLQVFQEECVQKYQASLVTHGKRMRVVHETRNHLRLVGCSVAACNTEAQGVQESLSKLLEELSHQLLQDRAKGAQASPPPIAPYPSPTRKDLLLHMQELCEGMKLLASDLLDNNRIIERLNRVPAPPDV
To be noted: at 0.1 µM.

Sequence of Sphingosine kinase 1 (Homo sapiens) (Q9NYA1 whole entry): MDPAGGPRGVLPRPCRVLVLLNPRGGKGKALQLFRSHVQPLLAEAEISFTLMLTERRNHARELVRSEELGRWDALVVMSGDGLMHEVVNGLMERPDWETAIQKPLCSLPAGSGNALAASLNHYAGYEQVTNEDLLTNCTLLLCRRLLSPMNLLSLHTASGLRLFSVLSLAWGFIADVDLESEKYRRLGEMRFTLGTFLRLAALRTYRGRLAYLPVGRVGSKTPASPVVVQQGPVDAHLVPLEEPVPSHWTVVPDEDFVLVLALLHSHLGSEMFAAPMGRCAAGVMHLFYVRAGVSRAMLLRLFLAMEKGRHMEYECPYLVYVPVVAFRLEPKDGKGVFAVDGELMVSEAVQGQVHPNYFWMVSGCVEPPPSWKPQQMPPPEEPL
Sequence of Casein kinase II subunit alpha (Homo sapiens) (P68400 whole entry, looked up): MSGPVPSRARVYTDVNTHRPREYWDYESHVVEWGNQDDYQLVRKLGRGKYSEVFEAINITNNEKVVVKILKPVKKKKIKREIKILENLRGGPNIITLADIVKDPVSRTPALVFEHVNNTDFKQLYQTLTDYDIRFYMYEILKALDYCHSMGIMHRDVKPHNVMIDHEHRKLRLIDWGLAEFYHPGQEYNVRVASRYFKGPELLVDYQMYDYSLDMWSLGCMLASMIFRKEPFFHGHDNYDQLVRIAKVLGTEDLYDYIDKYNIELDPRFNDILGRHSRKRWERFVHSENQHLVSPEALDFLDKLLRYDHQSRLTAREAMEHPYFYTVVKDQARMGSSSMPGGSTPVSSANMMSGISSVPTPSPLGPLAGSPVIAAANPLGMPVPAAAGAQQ

Turning to `CC(=O)Nc1cccc(C#Cc2cncnc2Nc2ccc(OCc3cccc(F)c3)c(Cl)c2)n1`, the inhibition in [1] is 0.51%; in [2], 1.73%; in assay [3], -0.13%; in [4], 2.14%; in [5], 9.24%; in [6], 2.26%. Moreover, the inhibition in [7] was -1.99%; in assay [8], -3.08%; in [9], 2.94%; in [10], 2.95%.
For the molecule `COc1cccc(-n2ncc3c(N/N=C/c4cccc(F)c4)ncnc32)c1`, the inhibition in [1] is -2.05%; in [2] it was 3.58%; in assay [3] it was -0.22%; in [4], 1.77%; in [5], 11.4%; in [6] it was -0.08%. The inhibition in assay [7] was 6.98%; in [8], 2.27%; in assay [9] it was 0.31%; in assay [10], 3.6%.
Consider `CS(=O)(=O)CCNCc1ccc(-c2ccc3ncnc(Nc4ccc(OCc5ccccc5)c(Cl)c4)c3c2)o1`, for which the inhibition is 2.51% in [1]; 1.2% in [2]; -1.85% in [3]; -1.12% in assay [4]; 1.71% in assay [5]; -2.26% in [6]. The inhibition in assay [7] was 2.45%; in assay [8], -1.73%; in [9] it was 0.03%; in assay [10], 0.17%.
In the case of `Cn1cc(C=C2C(=O)Nc3cccnc32)c2ccccc21`, the inhibition in assay [1] was 8.29%; in assay [2], -4.3%; in assay [3], -0.04%; in assay [4], 1.08%; in [5], 6.39%; in assay [6], 5.69%. Further, the inhibition in assay [7] is -0.33%; in assay [8] it was 2.27%; in assay [9], 1.05%; in assay [10], 3.13%.
With `CN(C)c1cc2c(Nc3ccc4nc(Cc5ccccc5)[nH]c4c3)ncnc2cn1`, the inhibition in [1] is -4.39%; in assay [2] it was -0.89%; in assay [3] it was -0.82%; in [4], 3.31%; in assay [5] it was 1.45%; in [6], 9.26%. In addition, the inhibition in [7] came out at 9.4%; in [8], 7.48%; in [9] it was 6.68%; in assay [10] it was 17.5%.
As to `COc1ccc2cc(-c3c(-c4ccncc4)nc(-c4ccc([S+](C)[O-])cc4)n3C)ccc2c1` (stereo not given), the inhibition was -3.23% in assay [1]; -1.61% in assay [2]; -1.21% in assay [3]; 0.27% in assay [4]; -4.21% in [5]; 3.64% in [6]. For the same molecule, the inhibition came out at 0.12% in assay [7], 3.95% in [8], 3.93% in assay [9] and 4.41% in assay [10].
Take `Nc1ncnc2occ(-c3ccc(NC(=O)Nc4cc(C(F)(F)F)cc(C(F)(F)F)c4)cc3)c12`: the inhibition in [1] was -0.76%; in [2], 1.12%; in assay [3], -0.25%; in assay [4] it was 0.36%; in [5], -5.3%; in assay [6], -5.23%. The inhibition in assay [7] is -3.15%; in assay [8] it was -0.04%; in [9] it was 1.07%; in assay [10], -2.4%.
For `NC(=O)c1cccc(Nc2nccc(Nc3cccc4[nH]ncc34)n2)c1`, the inhibition in [1] is -1.98%; in assay [2], -0.9%; in assay [3], 0.58%; in [4], -0.25%; in assay [5], 3.56%; in assay [6], 7.29%. The inhibition in [7] was 41%; in assay [8] it was -0.17%; in assay [9], 17.4%; in assay [10], -3.38%.
